Screening results as filed in PubChem BioAssay.
GSH fluor: GSH bead compound fluorescence profile. AID 1776. GSH beads flow cytometry, compound fluorescence 488/530 nm; stronger effect = higher value. fluorescence (KMESF) at 10 µM. hit rate 0.25% among 190,000; in the data active = fluorescence above about 89;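 also: glutathione beads carrying GST-tagged Bcl family fusion proteins plus one bare bead set; values are compound well signal with DMSO vehicle wells as background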
RGS8-Gao: human RGS8-Galphao interaction regulation; P09471; response (percent of control binding), % at 10 µM; AID 1423; hit rate 0.34% among 220,000; multiplexed bead flow cytometry, RGS8-Galphao binding; actives lie on both sides; in the data active = response below about 60% or above about 140%; inactive = in between;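 also: Galphao activated as the GDP aluminium fluoride complex binding bead-coupled RGS8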
RGS4-Gao reg: modulates binding of RGS4 to human Galphao; P09471; Multiplexed bead flow cytometry; actives lie on both sides; binding response (% of control), % at 10 µM; hit rate 0.33% among 220,000; AID 1415; in the data active = binding response below about 49% or above about 150%; inactive = in between;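 also: fluorescent Galphao activated with aluminum fluoride binding bead-coupled RGS4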
Avidin bead fluor: avidin bead compound fluorescence profile. AID 1775. hit rate 0.38% among 220,000. fluorescence (KMESF) at 10 µM. Avidin beads, compound fluorescence 488/530 nm, flow cytometry; stronger effect = higher value; in the data active = fluorescence above about 47
RGS7-Gao: modulates binding of RGS7 to human Galphao; Multiplexed bead flow cytometry; actives lie on both sides; binding response (% of control), % at 10 µM; hit rate 0.35% among 220,000; AID 1439; in the data active = binding response below about 49% or above about 150%; inconclusive = no clear call, values can overlap the other calls; inactive = in between;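 also: fluorescent Galphao held in activated GDP-AlF4 state binding bead-coupled RGS7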
RGS16-Gao: regulators of human RGS16-Galphao interaction | O15492+P09471 | binding response (% of control), % at 10 µM | bead-based flow cytometry RGS16-Galphao binding, fluorescence; actives lie on both sides | hit rate 0.38% among 220,000; call rule not given here;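 also: Galphao activated by GDP with aluminum fluoride before binding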
Target sequence (O15492 whole entry, looked up): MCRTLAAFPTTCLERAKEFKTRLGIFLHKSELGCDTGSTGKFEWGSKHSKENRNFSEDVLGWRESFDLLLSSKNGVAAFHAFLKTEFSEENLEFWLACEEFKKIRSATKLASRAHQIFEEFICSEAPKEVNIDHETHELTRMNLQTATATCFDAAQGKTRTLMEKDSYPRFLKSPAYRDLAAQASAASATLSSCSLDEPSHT
Target sequence (P09471 whole entry, looked up): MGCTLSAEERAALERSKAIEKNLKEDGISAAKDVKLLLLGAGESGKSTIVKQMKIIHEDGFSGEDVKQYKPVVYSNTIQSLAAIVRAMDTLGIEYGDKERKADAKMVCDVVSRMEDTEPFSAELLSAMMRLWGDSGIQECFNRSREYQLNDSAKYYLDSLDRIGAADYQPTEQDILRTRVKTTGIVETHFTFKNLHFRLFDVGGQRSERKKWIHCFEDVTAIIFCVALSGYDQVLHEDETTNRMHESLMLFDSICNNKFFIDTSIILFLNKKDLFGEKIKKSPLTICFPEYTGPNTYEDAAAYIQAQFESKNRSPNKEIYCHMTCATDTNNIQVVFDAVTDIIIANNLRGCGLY
* = called active by the depositor; ? = inconclusive; / = no result shown; [ ] = another dose, or the depositor's remark. Most compounds without a hit are left out; they make up all but 1.2% or so of the library.

SMILES	GSH fluor	RGS8-Gao	RGS4-Gao reg	Avidin bead fluor	RGS7-Gao	RGS16-Gao
COc1nc(Nc2ccc(C(C)=O)cc2)nc(OC)n1	33	94	188*[activator]	76*	149	239
O=C(CSc1cccc(C(F)(F)F)c1)N1CCN(S(=O)(=O)c2ccccc2)CC1	265*	94	95	8	90	96
O=C1c2ccccc2C(=O)N1CCc1nc2ccccc2c(=O)n1CCCn1ccnc1	272*	105	108	8	104	120
Cc1ccc2nc(-c3ccc(SCC(=O)Nc4ccc5c(c4)OCCO5)nc3)[nH]c2c1	12	101	102	5	103	100
Cc1cc2cc(CN(C(=O)C3CC3)C3CCCC3)c3nnnn3c2cc1C	40	98	103	61*	137	102
C=CCC1(C#N)C(SC)=NC2=C(C(=O)CC(C)(C)C2)C1c1ccc(Br)cc1 (configuration not stated)	12	101	100	13	105	100
CC1(C)CC2CC(C)(CN2/C=C2/CCCCC2=O)C1 (configuration not stated)	/	99	105	7	?	100
O=C(CN1CCOCC1)N/N=C/c1ccc(-c2cccc(Cl)c2Cl)o1	/	105	106	8	?	107
O=C(c1cc2c(ccc3ccccc32)o1)N1CCN(c2ncc(C(F)(F)F)cc2Cl)CC1	277*	100	102	8	100	104
O=C(NC1CCS(=O)(=O)C1)C1C2CC3CC(C2)CC1C3 (configuration not stated)	59	101	102	55*	119	101
NC(=O)C1CCCN(C(=O)c2ccc(Cl)cc2)C1 (configuration not stated)	39	98	97	9	98	99
CCC(=O)c1ccc(OC(C)C(=O)NC2(C#N)CCCCC2)cc1 (configuration not stated)	12	100	100	9	98	100
O=C(CC1SC(N2CCOCC2)=NC1=O)Nc1cc([N+](=O)[O-])ccc1Cl (configuration not stated)	15	100	98	11	?	98
CCN(CC)c1ccc(NC(=O)Cn2nnc(-c3cccc(OC)c3OC)n2)c(C)c1	266*	100	103	8	95	100
O=C(CCOc1ccccc1F)N1CCN(c2ccccc2O)CC1	13	102	102	6	102	95
Cc1nnc(-c2cnn(C)c2N)n1Cc1ccccc1F	270*	103	104	6	97	108
CC1CN/C(=C\C(=O)c2ccc(Cl)cc2)C(=O)N1 (configuration not stated)	14	103	101	6	100	111
CC(C)(C)C1CCC(=NOC(=O)c2ccc(F)cc2)CC1 (configuration not stated)	10	105	105	28	110	110
CC12c3ccccc3C(c3ccccc31)C1C(=O)N(c3cccnc3)C(=O)C12 (configuration not stated)	16	103	104	16	102	102
C=CCn1c2ccccc2c2nnc(SCC(=O)NC(C(=O)OC)C(C)C)nc21 (configuration not stated)	23	96	123	119*	139	121
Cn1c(CSCc2ccc(Cl)cc2)nnc1SCC(=O)Nc1nccs1	17	102	104	20	103	109
Cc1ccccc1CSCC(=O)NC(=O)NCc1ccco1	261*	101	91	6	92	104
CCOc1cc2oc(=O)c3c(c2cc1Cl)CCC3	29	104	107	74*	148	115
CC1Cc2ccccc2N1C(=S)NC(=O)c1ccco1 (configuration not stated)	15	99	101	11	?	99
O=C(Cn1cc(C(F)(F)F)ccc1=O)Nc1cccc(S(=O)(=O)N2CCOCC2)c1	11	101	106	96*	136	99
SMILES	GSH fluor	RGS8-Gao	RGS4-Gao reg	Avidin bead fluor	RGS7-Gao	RGS16-Gao
O=C(CSc1nc2ccccc2o1)N1CCCC1	260*	102	103	8	101	100
CCOC(=O)c1ccc[n+](C(C)C(=O)c2ccc(-c3ccccc3)cc2)c1 (configuration not stated)	10	99	98	3	99	101
CC(C)(C)c1ccccc1NC(=S)NC1CCCCC1	16	100	98	11	97	98
CCOc1ccc(C(=O)Nc2cc(-c3nc4ccccc4[nH]3)ccc2C)cc1[N+](=O)[O-]	26	97	110	65*	120	92
CCCn1cc(S(=O)(=O)CC(=O)Nc2ccc(OC)cc2OC)c2ccccc21	130*	95	84	5	92	93
CC1(N(O)C=C2C=CC(=O)C=C2)CCCCC1=O (configuration not stated)	/	99	95	8	?	95
Cn1c(Cc2ccccc2)nnc1SCC(=O)Nc1ccc2c(c1)OCCO2	255*	100	97	8	97	100
Cc1ccc(NC(=O)c2cccc3c2-c2ccccc2C3=O)cc1C	21	100	101	15	102	98
CCN(CC)S(=O)(=O)c1ccc(NC2CCCc3ccccc32)nc1 (configuration not stated)	25	102	101	35	100	101
CCOc1ccc(CC(=O)NNC(=O)NC2CCCCC2)cc1	20	101	99	9	94	99
CC(COc1ccccc1)N1CCC(CO)(Cc2ccccc2)CC1 (configuration not stated)	9	100	101	3	103	99
O=S(=O)(NC1CCCCCCC1)c1cccs1	275*	99	99	8	100	101
Cc1ccc(S(=O)(=O)CCSc2cccc(C(=O)Nc3ccccc3C(=O)O)c2)cc1	14	100	102	19	101	102
CN(C)c1nc(SCC#N)nc(N(C)C)n1	26	101	106	59*	115	106
O=C(CCCOc1ccc(Cl)cc1Cl)NN1CCOCC1	6	103	101	3	100	108
Cc1cccc(OCc2nnc(SCC(=O)NCCc3ccccc3)o2)c1	243*	100	99	10	104	102
CCOC(=O)c1csc(COc2ccc(OC)cc2)n1	/	103	106	8	?	108
O=C(/C=C/c1ccc([N+](=O)[O-])cc1)NCCSc1ccccc1	38	104	106	7	107	94
O=C(CCCc1nc(-c2ccccc2)no1)N1CCOCC1	248*	100	95	3	102	71
CC(C)(C)NC(=O)NCC1CCCC1NC(=O)NC(C)(C)C (configuration not stated)	/	101	106	6	?	107
N#C/C(=C\c1ccc(N2CCOCC2)o1)C(=O)Nc1ccc(O)cc1	10	105	106	22	102	106
COc1ccc(/C(N)=N/OC(=O)c2ccc3c(c2)OCO3)cc1	10	103	111	48*	133	105
N#C/C(=N\Nc1cccc(C(F)(F)F)c1)C(=O)c1ccsc1	/	99	100	4	?	99
